Hits are enriched below; roughly 14% of the tested compounds scored in any of these assays.
Lassa entry inh – Lassa virus entry inhibition. Lassa virus pseudotype entry inhibition, cell reporter. Potency, µM (titrated, usually from 37.9 µM), hits mostly inhibitors. 1.2% of 300,000 active. AID 540256; calls by dose curve; tested in HEK293 cells; further: nearly all actives have a fitted effect of over 50% in size
HCV inhibitor – blocks hepatitis C virus. Huh7.5.1 HCVcc-Cre infection, luciferase reporter, 44 h. Potency, µM (highest dose often 41.8 µM), usual class: inhibitors. 3.4% of 340,000 active
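Whole-lifecycle infectious HCVcc-Cre system; cells 1,000/well, compound then virus (~0.5 moi) added 4 h after plating, 44 h culture. Luciferase read 15 sec following 15 min substrate incubation, room temp.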
Marburg entry inh – blocks Marburg virus binding to or entry into cells; Marburg virus pseudotyped entry inhibition, cell reporter; AID 540276; 1.8% of 300,000 active; Potency, µM (titrated, usually from 37.8 µM), usual class: inhibitors; calls by dose curve; tested in HEK293 cells
HCMV antiviral – human cytomegalovirus inhibition | activity change, negative = inhibition, % at 57.5 µM | HFF cells, HCMV-luciferase reporter, 72 h; stronger effect = lower value | 4.5% of 410,000 active; in the data active means activity change below about -60%; inconclusive means no clear call, values can overlap the other calls; inactive means above about -39%
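Two compound doses tested in HFFs infected with HCMV-luciferase, MOI 1 PFU/cell, 72 h at 37C. Lysate luminescence read with OneGlo; data normalized against buffer-only and 10uM Salinomycin inhibitor controls.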
Pf growth 96h – P. falciparum growth inhibition at 96 hours. Potency, µM (highest dose often 28.7 µM), hits mostly inhibitors. 6.9% of 320,000 active. P. falciparum luciferase reporter growth, 96 h. AID 504834
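Infected RBCs, 2% Hct / 0.05% parasitemia final; luciferase-reporter P. falciparum; cpd 96 h, 37 C, 5% CO2; luciferase detection reagent; luminescence.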
Pf growth 48h – inhibits P. falciparum growth in the first generation, 48 h | 5.9% of 310,000 active | Potency, µM (doses to about 28.7 µM), hits mostly inhibitors | AID 504832 | P. falciparum luciferase growth in erythrocytes, 48 h
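Luminescence readout; reporter = integrated firefly luciferase in P. falciparum. RBC culture at 2% hematocrit, 0.1% parasitemia final, 37 C/5% CO2; decreased signal taken as growth inhibition.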
Hits are given with their value; – = inactive; ? = inconclusive; · = not tested or not shown; ! = not active in a repeat; [ ] = dose if it differs, or a comment. Unless noted, the call rests on the fitted dose curve; in most records, active means well fitted inhibition curve with a large enough effect; inconclusive means small, poorly fitted or top-dose-only effect, or another doubt; inactive means no such curve, though single readings can be large or run the other way.

SMILES | Lassa entry inh | HCV inhibitor | Marburg entry inh | HCMV antiviral | Pf growth 96h | Pf growth 48h
O=[N+]([O-])c1ccc(Oc2ccc(/C=N/O)cc2)nc1 | – | – | – | – | – | –
CC(C)NC(=O)C1(C)CCN1C(=O)C1(c2ccccc2)CCCC1 (stereo not drawn) | · | · | · | – | · | ·
COc1ccccc1N1CCN(C(=O)c2ccc3c(c2)N(Cc2cc(C)ccc2C)C(=O)c2ccccc2S3(=O)=O)CC1 | ? | · | ? | -66.8 | · | ·
CN(C)c1cc[n+](CCC(=O)Nc2cccc([N+](=O)[O-])c2N)cc1 | – | ? | – | – | 3.3µM | ?
Cn1c(C(=O)NCCCN2CCN(c3ccccc3F)CC2)cc2c(=O)n(C)c3ccccc3c21 | · | – | – | – | 9.3µM | ·
CCSc1nc(C2CC2)cc(-c2cccs2)c1C#N | – | 7.9µM | – | – | – | ·
CCN(CC)S(=O)(=O)c1ccc2c(c1)nc(CN(C)C(=O)Nc1ccc(C)c(Cl)c1)n2C | – | · | · | – | · | ·
CC1(C)CC(N2CCOCC2)=CC(=[N+]2CCOCC2)C1 | – | – | ? | ? | 8.3µM | 13µM
COC(=O)c1ccccc1NC(=O)c1nc(-c2ccc(C)cc2)n2c1CCCCC2 | ? | · | · | – | · | ·
Nc1[nH]c(C(=O)c2ccccc2)c(-c2ccccc2C(F)(F)F)c1C(=O)c1cccs1 | · | · | · | – | · | ·
CN(C)c1ccc(C=c2c3ccccc3n3c2cc(-c2ccccc2)[n+]3C)cc1 | 2.8µM | ? | 2.8µM | -99 | · | ·
CCCCC[C@H](O)/C=C/[C@H]1CCC(=O)[C@@H]1CCCCCCC(=O)N1CCCCC1CO (stereo partly drawn) | ? | – | ? | -74.3 | ? | 9.28µM
O=C(NCc1ccco1)C(c1cccs1)N(C(=O)C1COc2ccccc2O1)c1cccc(O)c1 (stereo not drawn) | – | – | – | ? | ? | 10.4µM
CC(=O)OC1c2c(ccc3ccc(=O)oc23)OC(C)(C)C1OC(=O)CC(C)C (stereo not drawn) | – | – | – | – | ? | –
O=C(CN1C(=O)c2ccccc2S1(=O)=O)NCc1ccccc1Cl | – | – | – | – | – | –
CCN(Cc1ccccc1)C(=O)c1ccc(N(C)S(=O)(=O)c2ccc(C)cc2)cc1 | ? | – | ? | – | ? | 15µM
CC(=O)Nc1ccc(Cc2ccncc2)cc1 | – | – | – | – | – | –
O=C(COc1ccccc1F)Nc1ccc(N2CCOCC2)cc1N1CCOCC1 | – | – | – | – | – | ?
O=Nc1c(O)n(Cc2ccc(Cl)c(Cl)c2)c2ccccc12 | – | ? | – | – | 9.3µM | ?
COc1cccc(C(c2nnnn2CCc2ccccc2)N2CCN(c3ccccc3)CC2)c1OC (stereo not drawn) | ? | ? | ? | – | ? | 4.7µM
Cc1nnc(NC(=O)C23CC4CC(CC(C4)C2)C3)s1 | · | – | · | – | – | –
CCc1ccc(CN2CCN(C(=O)c3ccco3)CC2)cc1 | – | ? | – | – | – | –
Cc1ccccc1-c1cc(C(=O)Nc2sc(C(=O)OC(C)C)c(C)c2C#N)c2ccccc2n1 | ? | 12.6µM | 11.6µM | -101.0 | –[5.75 µM] | –
CC(=O)NC(C)(c1ccccc1)c1nc(-c2cccc(F)c2)cs1 (stereo not drawn) | · | · | · | – | · | ·
O=C(NC1CCCCC1)C1CCN(C(=O)c2ccc(-c3ccccc3)cc2)CC1 | – | – | – | – | – | –
SMILES | Lassa entry inh | HCV inhibitor | Marburg entry inh | HCMV antiviral | Pf growth 96h | Pf growth 48h
COc1c(C(=O)Nc2ccc(CN3CCOCC3)cc2)cc2ccccc2c1Br | – | 13µM | – | – | – | –
O=C(CN1CCN(S(=O)(=O)c2ccccc2)CC1)Nc1ccccc1Cl | – | ? | – | – | – | –
COC(=O)C1=C2CCO[C@H]2[C@@H]2[C@@H](C)[C@H](OC)c3ccccc3[C@@H]12 | – | · | ? | · | · | ·
CN(NC(=O)C(=O)NCc1ccco1)C(=O)NC1CCCCC1 | · | · | · | – | · | ·
CCCCCn1c(CCNC(=O)c2cccs2)nc2ccccc21 | – | ? | ? | – | – | ?
CCOC(=O)[C@H]1[C@H]2COc3ccc(C)cc3[C@@H]2N2C(=O)c3cc(C)ccc3NC(=O)[C@@]12C | · | – | · | – | · | ·
Cc1cc(NC(=O)c2c(F)cccc2Cl)n(-c2nc3ccccc3[nH]2)n1 | ? | 14.1µM | ? | ? | · | 10.4µM
N[C@H](C(=O)O)[C@H](Cc1ccccc1)C(=O)O | – | · | – | · | · | ·
O=C1NCCc2cc3c(cc21)OCO3 | – | – | – | – | ? | –
O=C(Nc1nccs1)c1ccc(CSc2ccccc2)o1 | · | ? | · | – | ? | –
COc1ccc(-n2ccnc2SCC(=O)Nc2ccc3c(c2)OCO3)cc1 | – | · | · | -74.4 | · | ·
Cn1c(SCC(=O)N2CCCc3ccccc32)nnc1-c1ccco1 | – | ? | ? | – | – | –
Cc1ccccc1CCNC(=O)CCn1nc(C)c2c(C)n(-c3ccccc3)nc2c1=O | · | – | · | -60 | ? | ?
O=C(N/N=C\c1ccc([N+](=O)[O-])o1)c1ccc(O)cc1 | · | · | · | · | – | 2.3µM
O=C1CC(c2ccccc2)NC(=O)N1 (stereo not drawn) | – | – | – | -99 | – | –
COc1ccc(-c2csc(=Nc3ccccc3)n2CCO)cc1 | – | 13µM! | ? | -62 | – | –
Cc1noc(C)c1S(=O)(=O)Nc1cccc(C(F)(F)F)c1 | · | – | · | – | – | –
CN1CCN(CC(O)COC(c2ccc(Cl)cc2)c2ccc(Cl)cc2)CC1 (stereo not drawn) | · | 5.01µM | · | -80.4 | 9.28µM | ·
C[C@]12CCCCC3=CC(=O)C=C[C@@]31OC(=O)CC2 | · | · | · | – | · | ·
COc1ccc(OC)c(N=Nc2c(O)c3ccccc3[nH]c2=O)c1 | – | ? | ? | – | · | ·
CN1CCN(c2ccccc2NC(=O)c2cccc(OCc3ccccc3)c2)CC1 | – | ? | ? | – | · | 5.2µM
COc1ccc2cc3[n+](cc2c1O)CCc1cc2c(cc1-3)OCO2 | · | · | · | – | · | ·
CCNC(=O)C1CCCN(C(=O)c2ccco2)CC1 (stereo not drawn) | · | · | · | – | · | ·
Cc1c(P(=S)(c2ccccc2)c2ccccc2)[n+]2ccccc2n1CCc1ccccc1 | · | · | · | -98 | · | ·
COc1ccc(-c2nc(CCl)cs2)cc1OC | – | 11µM | – | – | ? | –
O=[N+]([O-])c1ccc(Sc2nc3ccccc3o2)c([N+](=O)[O-])c1 | – | · | 16.4µM | -107.0 | ? | ·
